Measured values published in PubChem BioAssay (NCI).
The panel holds about 79,000 compounds, 15% with a hit somewhere; the sample as a whole holds those more often. Cut-off read from the data, not from the text of the source: active = growth inhibition above about 70%; inactive = the rest.

Tests used:
[1] = NCI Yeast Anticancer Drug Screen. Data for the rad50 strain (AID 155);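 note: 0% = growth of vehicle-only cultures of the same strain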; conditions: S. cerevisiae rad50 strain growth inhibition; at 50.0 µM; stronger effect = higher value
Outline: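 Readout: growth inhibition relative to vehicle-treated cultures. Compound exposure was carried out in a genetically defined yeast strain deficient in DNA damage repair.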

[2] = NCI Yeast Anticancer Drug Screen. Data for the mec2-1 strain (AID 157); conditions: S. cerevisiae mec2-1 strain, at 50.0 µM, stronger effect = higher value
Outline: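 Test agents were screened against the mec2-1 yeast strain, with defined DNA repair or cell cycle alteration. Growth was scored as inhibition against vehicle-only controls.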

[3] = NCI Yeast Anticancer Drug Screen. Data for the sgs1 mgt1 strain (AID 161);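 note: 0% = growth of cultures given vehicle only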; conditions: S. cerevisiae sgs1 mgt1 strain, at 50.0 µM, stronger effect = higher value
Outline: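 Read-out: growth inhibition vs vehicle controls. Cells: mutant yeast strain deficient in DNA damage repair.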

[4] = NCI Yeast Anticancer Drug Screen. Data for the cln2 rad14 strain (AID 165);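 note: 0% = growth equal to vehicle treated cultures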; conditions: S. cerevisiae cln2 rad14 strain, at 50.0 µM, stronger effect = higher value
Outline: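 Growth of compound-exposed yeast (cln2 rad14 genotype) measured and expressed as inhibition relative to vehicle.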

[5] = NCI Yeast Anticancer Drug Screen. Data for the bub3 strain (AID 167); conditions: S. cerevisiae bub3 mutant strain, at 50.0 µM, stronger effect = higher value
Outline: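 Readout: yeast growth inhibition, expressed relative to vehicle-only wells. The test organism is a mutant strain from a panel with lesions in DNA repair or checkpoint genes.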

[6] = NCI Yeast Anticancer Drug Screen. Data for the mlh1 rad18 strain (AID 175); conditions: S. cerevisiae mlh1 rad18 strain growth inhibition; at 50.0 µM; stronger effect = higher value
Outline: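 In this whole-cell yeast screen, a strain with altered DNA damage repair is challenged with compound, and its growth is measured against matched vehicle-treated controls.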

Measured: growth inhibition

O=C(Nc1ccc(Cl)c(Cl)c1)c1ccc(C(=O)Nc2ccc(Cl)c(Cl)c2)cc1
inactive: [1] 8.35% | [2] 19.1% | [3] 25.1% | [4] -18.9% | [5] -4.85% | [6] 30.3%

N#Cc1c(O)c(C=O)c(=O)n2c1[nH]c1ccccc12
inactive: [1] -30.6% | [2] -45.5% | [3] -21.7% | [4] -8.15% | [5] 4.05% | [6] -0.05%

CC(=O)Nc1ccc(S(=O)(=O)N/N=C/c2ccc3c(c2)OCO3)cc1
inactive: [1] 4.85% | [2] -20.2% | [3] 2.55% | [4] 2.15% | [5] -33.7% | [6] -20.5%

COC(=O)[C@@]1(C)/C(=N/NS(=O)(=O)c2ccc(C)cc2)CCC[C@@H]1C
inactive: [1] 11.4% | [2] -23% | [3] -7.15% | [4] 3.05% | [5] -1.4% | [6] -1.85%

COC1OC(COC(c2ccccc2)(c2ccccc2)c2ccccc2)C(OS(=O)(=O)c2ccc(C)cc2)C(OC(=O)c2ccccc2)C1OC(=O)c1ccccc1 (stereo not given)
inactive: [1] 0.1% | [2] -6.7% | [3] -1.15% | [4] -7.35% | [5] 0.3% | [6] 27.9%

CC(C)NC(=O)NCCc1c[nH]c2ccccc12
inactive: [1] -49.9% | [2] -11.8% | [3] 1.85% | [4] 6.95% | [5] 16.2% | [6] -13.2%

C=C(C)C1CC/C(C)=C/CC[C@]2(C)O[C@H]2CC/C(COC(C)=O)=C\[C@@H]1O (stereo not given in full)
inactive: [1] -7.9% | [2] -8.7% | [3] 2.2% | [4] 3.65% | [5] -18.6% | [6] -54.6%

CC(=O)OCC1OC(n2ncnc2CI)C(OC(C)=O)C(OC(C)=O)C1OC(C)=O (stereo not given)
inactive: [1] 36.5% | [2] 8.35% | [3] 13.6% | [4] 16.9% | [5] 4.15% | [6] 21.5%

CCCCC(=O)OCC(=O)[C@]1(O)Cc2c(O)c3c(c(O)c2[C@@H](OC2CC(NC(=O)C(F)(F)F)C(O)C(C)O2)C1)C(=O)c1c(OC)cccc1C3=O (stereo not given in full)
inactive: [1] 19.5% | [2] 21.3% | [3] 29.9% | [4] 4.9% | [5] 53% | [6] 30.8%

C/C(=N\O)c1ccc2[nH]c(C)cc(=O)c2c1
inactive: [1] 2.95% | [2] 5.7% | [3] -5.45% | [4] -32.9% | [5] -1.15% | [6] 12.7%

O=c1[nH]c(=S)[nH]c2[nH]c(=S)ncc12
inactive: [1] -26.8% | [2] -43.1% | [3] -31.8% | [4] 1.9% | [5] -13.1% | [6] -15.1%

O=C(O)CSc1n[nH]c(-c2ccccc2)n1
inactive: [1] -14.2% | [2] -4.3% | [3] -7.5% | [4] 2.55% | [5] 2.3% | [6] -9.35%

N#Cc1cccc(C2SCc3nc4ccccc4n32)c1 (stereo not given)
inactive: [1] -1.1% | [2] -8.9% | [3] 25.9% | [4] 23.1% | [5] 4.8% | [6] 18.1%

COCCOCc1nc(C#N)c(N)o1
inactive: [1] -6.6% | [2] 2.6% | [3] -36% | [4] 13.8% | [5] -24% | [6] -66.2%

O=C(/C=C\c1ccc(Cl)cc1)c1ccccc1
inactive: [1] -23.1% | [2] -34.5% | [3] 15.3% | [4] -6.4% | [5] 12.7% | [6] 2.05%

O=C(CC1C(=O)Nc2ccccc2S1=O)Nc1cccc(Cl)c1 (stereo not given)
inactive: [1] -32.2% | [2] -31.1% | [3] -4.5% | [4] 18.2% | [5] 10.1% | [6] -25.2%

COc1ccc(C2C(=O)c3ccc(OC)cc3OC2c2cccnc2)cc1 (stereo not given)
inactive: [1] 14.9% | [2] -8.8% | [3] 53.7% | [4] 29.6% | [5] 45.8% | [6] 25.2%

COc1ccc(/C=C/c2ccc3ccccc3[n+]2C)cc1OC
inactive: [1] 32% | [2] 4.55% | [3] 32.6% | [4] 21.3% | [5] 0.7% | [6] 15.9%

CCCCOP(=O)(OCCCC)C(c1ccccc1)(c1ccccc1)c1ccccc1
inactive: [1] 48.9% | [2] 42.5% | [3] 49.8% | [4] 42.5% | [5] 5.9% | [6] 59.6%

N#Cc1c(C(=O)NN)c2c(-c3ccc4ccccc4c3)n[nH]c(=O)c2[nH]c1=O
inactive: [1] 20.4% | [2] 23.4% | [3] 30.4% | [4] 4.1% | [5] 7.1% | [6] 42.9%

CCOc1ccc(C(=O)OCCCl)cc1
inactive: [1] 9.85% | [2] 0.75% | [3] -3.1% | [4] 5.25% | [5] 6.75% | [6] 10.6%

O=c1oc2ccccc2c(O)c1C(c1cccc(C(c2c(O)c3ccccc3oc2=O)c2c(O)c3ccccc3oc2=O)c1)c1c(O)c2ccccc2oc1=O
inactive: [1] 26.6% | [2] 37.5% | [3] -2.7% | [4] -17.6% | [5] -5.3% | [6] 67.8%

O=P1(c2ccccc2)C(c2ccccc2)=CC=C1c1ccccc1
inactive: [1] 23.4% | [2] 9.8% | [3] 18.1% | [4] 6.6% | [5] 12.3% | [6] 31.2%

CN(C)CCSC(CO)c1ccccc1 (stereo not given)
inactive: [1] -12.7% | [2] -13.4% | [3] 2.85% | [4] 9.2% | [5] -1.15% | [6] -6.5%

c1cc(CSSCc2ccncc2)ccn1
inactive: [1] -15% | [2] 3.15% | [3] -19.1% | [4] -13.2% | [5] -27.6% | [6] 4.75%

COc1ccccc1N=Nc1c(C)nc(N)nc1-c1ccccc1
inactive: [1] 23.1% | [2] 10.4% | [3] 25.9% | [4] 7.9% | [5] 4.6% | [6] 23.6%

CCN(CC)c1cc(-c2ccccc2)oc(=O)c1Cl
inactive: [1] 25.8% | [2] -10.3% | [3] 13.6% | [4] 9.4% | [5] 16.5% | [6] 20.6%

CN1Cc2ccccc2[C@H]2C(c3ccccc3)=NN(c3ccccc3)[C@H]21
inactive: [1] 39.6% | [2] 26.9% | [3] 59.2% | [4] 9.6% | [5] 41.2% | [6] 37.2%

O=C(O)CCC(=O)Nc1ccc(F)cc1
inactive: [1] 9.9% | [2] 26.6% | [3] 4.7% | [4] -86.3% | [5] 7.3% | [6] 1%

COc1cc(C)cc(OC)c1/C=C/C(=O)O
inactive: [1] 8.4% | [2] 11.1% | [3] -8.6% | [4] -13.6% | [5] 1.75% | [6] 2.25%

C1CCC(C2CCCC2)CC1
inactive: [1] 7.5% | [2] -0.35% | [3] -13% | [4] -32.6% | [5] -17.2% | [6] 4.15%

CC(=O)OC1COC(Cl)C(OC(C)=O)C1OC(C)=O (stereo not given)
inactive: [1] -4.95% | [2] -2.9% | [3] 0.1% | [4] 3.95% | [5] -8.95% | [6] 1.75%

CC(=O)OCC(OC(C)=O)C(OC(C)=O)C(C=NN(C(C)=O)S(=O)(=O)c1ccc(/C=C2\NC(=O)NC2=O)cc1)OC(C)=O (stereo not given)
inactive: [1] -4.6% | [2] -30.9% | [3] -17.9% | [4] 14% | [5] -17.8% | [6] -7.15%

C/C=C(\Cl)C(OC(C)=O)OC(C)=O
inactive: [1] -1.45% | [2] -0.2% | [3] -6.15% | [4] -6.8% | [5] 18.4% | [6] 2.55%

CCCCCCC1=CCCC1=O
inactive: [1] -3.5% | [2] -25.4% | [3] -3.35% | [4] -3.6% | [5] 2.55% | [6] 11.5%

CC(C)c1ccc(/C=C2/C=C(c3ccc4ccccc4c3)OC2=O)cc1
inactive: [1] -9.25% | [2] -1.7% | [3] -31.8% | [4] -3.75% | [5] -17.8% | [6] -18.9%

CN(C)Cc1ccccc1C=C(c1ccccc1)c1ccccc1
inactive: [1] 3.05% | [2] 0.65% | [3] -6.2% | [4] -37.9% | [5] 0.55% | [6] -9.8%

CCc1cccc(CC)c1NC(=O)c1ccc(C)cc1
inactive: [1] -6.25% | [2] -30% | [3] 9.4% | [4] 7.2% | [5] -1.35% | [6] -4%

Cc1ccc(S(=O)(=O)NC(=O)C#CCOC2CCCCO2)cc1 (stereo not given)
inactive: [1] 8.7% | [2] -0.85% | [3] -3.3% | [4] 14.3% | [5] 22.6% | [6] 18.2%

O=c1ccc2cc3ccoc3c(OCCOCCOCCOCCOc3c4occc4cc4ccc(=O)oc34)c2o1
inactive: [1] 14.7% | [2] 17.4% | [3] 11.4% | [4] -17.2% | [5] 3.5% | [6] 26.8%
